Here are results for 1 compound from the supplement of paper PMC11732987, “Enantioselective OTUD7B fragment discovery through chemoproteomics screening and high-throughput optimisation” (Communications Chemistry, 2025).

Test in all cases: log2 ratio of Biotin-Ahx-Ub-VS probe labelling (fragment/DMSO); higher = less target engagement (more negative = stronger competition), active = hit call of the paper (q ≤ 0.05, log2 ratio ≤ -1)
Common to all, as to details: compound concentration: 200 uM; treatment time: 3 h

One assay addresses USP16 (UniProt Q9Y5T5). In outline: (§1)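 Using Biotin-Ahx-Ub-VS at 0.5 µM final for 1 h, DUBs were labelled in HEK293T lysate (495 µg per sample) that had first been treated in triplicate with fragment at 200 µM or vehicle for 3 h. NeutrAvidin enrichment, LysC and trypsin digestion and diaPASEF LC-MS/MS followed. Spectronaut label-free quantities were global-median-normalised. Values are average log2 fragment/vehicle ratios by unpaired t-test, using proteins with ≥2 unique peptides.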

For the next assay, the target named is T1, USP19 (UniProt O94966).
T1 sequence (whole entry): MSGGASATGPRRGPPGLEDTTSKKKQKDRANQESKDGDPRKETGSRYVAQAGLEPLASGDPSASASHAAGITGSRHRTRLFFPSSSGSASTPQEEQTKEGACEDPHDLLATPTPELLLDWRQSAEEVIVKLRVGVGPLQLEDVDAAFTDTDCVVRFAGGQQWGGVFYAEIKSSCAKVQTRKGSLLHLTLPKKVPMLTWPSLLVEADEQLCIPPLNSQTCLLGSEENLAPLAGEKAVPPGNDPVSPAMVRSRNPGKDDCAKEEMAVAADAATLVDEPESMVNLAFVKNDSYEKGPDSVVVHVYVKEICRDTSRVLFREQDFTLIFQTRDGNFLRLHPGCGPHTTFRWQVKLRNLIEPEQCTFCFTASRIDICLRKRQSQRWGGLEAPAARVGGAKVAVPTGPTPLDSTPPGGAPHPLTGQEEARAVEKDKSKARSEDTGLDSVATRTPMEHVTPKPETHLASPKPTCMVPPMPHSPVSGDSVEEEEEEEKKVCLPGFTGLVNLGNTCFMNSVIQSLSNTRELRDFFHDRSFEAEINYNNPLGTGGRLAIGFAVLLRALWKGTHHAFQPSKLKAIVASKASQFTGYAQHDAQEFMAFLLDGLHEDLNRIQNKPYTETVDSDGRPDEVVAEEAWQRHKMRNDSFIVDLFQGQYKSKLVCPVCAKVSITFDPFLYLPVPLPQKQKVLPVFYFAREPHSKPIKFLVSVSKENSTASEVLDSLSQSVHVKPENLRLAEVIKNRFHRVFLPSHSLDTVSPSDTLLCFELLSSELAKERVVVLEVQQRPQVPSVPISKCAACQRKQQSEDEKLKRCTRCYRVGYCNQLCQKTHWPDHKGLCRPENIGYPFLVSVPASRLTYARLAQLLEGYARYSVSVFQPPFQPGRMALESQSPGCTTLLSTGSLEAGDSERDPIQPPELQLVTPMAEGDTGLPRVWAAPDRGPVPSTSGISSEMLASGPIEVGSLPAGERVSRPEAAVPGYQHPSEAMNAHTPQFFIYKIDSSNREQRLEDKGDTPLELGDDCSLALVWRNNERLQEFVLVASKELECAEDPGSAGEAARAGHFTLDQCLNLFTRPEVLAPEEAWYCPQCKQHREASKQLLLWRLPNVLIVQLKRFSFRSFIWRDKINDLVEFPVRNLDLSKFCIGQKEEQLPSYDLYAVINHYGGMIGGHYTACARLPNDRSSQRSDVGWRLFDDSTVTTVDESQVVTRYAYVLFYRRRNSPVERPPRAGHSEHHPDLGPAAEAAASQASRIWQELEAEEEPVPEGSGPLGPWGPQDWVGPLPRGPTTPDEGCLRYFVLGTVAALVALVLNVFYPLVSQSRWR
In outline:
as §1

A further assay concerns the target USP24 (UniProt Q9UPU5). The method, boiled down: as §1
The next assay addresses T2, USP25 (UniProt Q9UHP3).
T2 sequence (whole entry): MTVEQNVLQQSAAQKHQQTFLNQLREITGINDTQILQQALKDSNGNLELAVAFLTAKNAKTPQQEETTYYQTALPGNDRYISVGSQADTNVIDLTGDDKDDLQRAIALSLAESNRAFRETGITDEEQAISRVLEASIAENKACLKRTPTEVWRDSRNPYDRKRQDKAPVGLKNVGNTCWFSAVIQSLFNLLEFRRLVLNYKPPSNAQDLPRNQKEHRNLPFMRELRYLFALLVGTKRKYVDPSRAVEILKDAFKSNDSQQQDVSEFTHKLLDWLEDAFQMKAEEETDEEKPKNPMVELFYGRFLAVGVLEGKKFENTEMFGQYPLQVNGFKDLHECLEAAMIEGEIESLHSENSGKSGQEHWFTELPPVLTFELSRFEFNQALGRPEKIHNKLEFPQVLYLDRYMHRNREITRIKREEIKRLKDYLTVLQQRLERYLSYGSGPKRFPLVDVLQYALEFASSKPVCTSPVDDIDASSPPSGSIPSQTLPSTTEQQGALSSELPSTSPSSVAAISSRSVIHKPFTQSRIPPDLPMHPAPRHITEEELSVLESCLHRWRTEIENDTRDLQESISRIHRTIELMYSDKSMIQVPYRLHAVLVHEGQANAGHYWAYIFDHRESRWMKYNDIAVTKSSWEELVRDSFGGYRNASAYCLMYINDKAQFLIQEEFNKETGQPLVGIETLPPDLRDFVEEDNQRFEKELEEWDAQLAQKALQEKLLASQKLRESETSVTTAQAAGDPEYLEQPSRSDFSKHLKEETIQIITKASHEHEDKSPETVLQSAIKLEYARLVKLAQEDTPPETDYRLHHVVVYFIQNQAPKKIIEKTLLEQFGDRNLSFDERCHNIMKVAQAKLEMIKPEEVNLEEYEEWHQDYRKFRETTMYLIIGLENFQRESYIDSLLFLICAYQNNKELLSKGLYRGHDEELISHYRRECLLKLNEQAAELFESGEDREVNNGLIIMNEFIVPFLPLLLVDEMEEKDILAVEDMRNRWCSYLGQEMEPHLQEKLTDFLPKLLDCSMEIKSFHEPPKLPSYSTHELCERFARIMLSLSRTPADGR
In outline: as §1

The target of the next assay is T3, USP28 (UniProt Q96RU2).
T3 sequence (whole entry): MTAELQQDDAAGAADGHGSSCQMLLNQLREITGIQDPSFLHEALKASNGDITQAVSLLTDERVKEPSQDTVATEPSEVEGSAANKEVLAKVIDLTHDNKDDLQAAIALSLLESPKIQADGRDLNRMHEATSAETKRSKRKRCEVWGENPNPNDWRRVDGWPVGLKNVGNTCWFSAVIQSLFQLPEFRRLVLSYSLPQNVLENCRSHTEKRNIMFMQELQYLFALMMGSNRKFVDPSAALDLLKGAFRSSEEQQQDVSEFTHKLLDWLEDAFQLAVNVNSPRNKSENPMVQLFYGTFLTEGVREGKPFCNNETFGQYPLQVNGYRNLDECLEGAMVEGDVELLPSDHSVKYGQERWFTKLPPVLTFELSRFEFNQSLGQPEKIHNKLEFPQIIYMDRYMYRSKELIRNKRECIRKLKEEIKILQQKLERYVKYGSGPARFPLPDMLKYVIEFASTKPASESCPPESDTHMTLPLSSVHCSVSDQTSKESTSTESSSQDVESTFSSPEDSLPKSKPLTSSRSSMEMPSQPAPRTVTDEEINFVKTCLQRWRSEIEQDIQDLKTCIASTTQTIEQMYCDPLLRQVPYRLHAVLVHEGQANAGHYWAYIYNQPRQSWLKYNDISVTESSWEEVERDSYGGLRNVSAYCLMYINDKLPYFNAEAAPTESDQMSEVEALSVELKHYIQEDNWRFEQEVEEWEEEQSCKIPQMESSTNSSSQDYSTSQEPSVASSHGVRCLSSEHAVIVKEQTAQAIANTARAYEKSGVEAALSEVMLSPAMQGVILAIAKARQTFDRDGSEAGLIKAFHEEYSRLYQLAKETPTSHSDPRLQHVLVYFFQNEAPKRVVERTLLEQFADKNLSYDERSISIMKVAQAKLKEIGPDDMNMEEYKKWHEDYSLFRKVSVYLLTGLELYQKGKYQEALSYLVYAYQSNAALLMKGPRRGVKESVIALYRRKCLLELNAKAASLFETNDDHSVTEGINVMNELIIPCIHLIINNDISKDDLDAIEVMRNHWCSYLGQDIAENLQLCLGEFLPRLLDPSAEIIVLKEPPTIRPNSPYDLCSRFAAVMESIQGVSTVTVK
The method, boiled down: as §1

Values without a mark were called inactive.

Sequence of USP16 (Q9Y5T5 whole entry, looked up, the tested form may be a part): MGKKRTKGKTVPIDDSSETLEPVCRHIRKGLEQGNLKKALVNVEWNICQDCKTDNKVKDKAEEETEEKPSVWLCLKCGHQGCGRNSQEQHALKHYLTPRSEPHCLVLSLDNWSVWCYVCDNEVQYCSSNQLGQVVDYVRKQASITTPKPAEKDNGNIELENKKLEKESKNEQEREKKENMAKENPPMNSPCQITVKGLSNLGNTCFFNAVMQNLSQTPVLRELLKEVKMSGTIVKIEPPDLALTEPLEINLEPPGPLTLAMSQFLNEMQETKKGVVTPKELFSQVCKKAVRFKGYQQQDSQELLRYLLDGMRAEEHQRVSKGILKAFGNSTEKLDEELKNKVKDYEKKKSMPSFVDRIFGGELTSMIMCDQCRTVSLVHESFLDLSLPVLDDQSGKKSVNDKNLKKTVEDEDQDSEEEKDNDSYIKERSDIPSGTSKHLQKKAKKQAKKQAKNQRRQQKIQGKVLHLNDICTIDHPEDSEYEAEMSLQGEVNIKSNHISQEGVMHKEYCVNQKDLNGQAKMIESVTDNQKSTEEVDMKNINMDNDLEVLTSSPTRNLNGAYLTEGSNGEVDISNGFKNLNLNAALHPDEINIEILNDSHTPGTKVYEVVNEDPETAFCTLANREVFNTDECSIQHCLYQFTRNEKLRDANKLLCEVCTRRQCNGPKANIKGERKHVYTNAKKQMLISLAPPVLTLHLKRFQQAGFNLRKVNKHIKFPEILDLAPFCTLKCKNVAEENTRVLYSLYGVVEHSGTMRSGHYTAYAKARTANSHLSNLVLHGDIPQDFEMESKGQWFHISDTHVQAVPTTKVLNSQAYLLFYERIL
Sequence of USP24 (Q9UPU5 whole entry): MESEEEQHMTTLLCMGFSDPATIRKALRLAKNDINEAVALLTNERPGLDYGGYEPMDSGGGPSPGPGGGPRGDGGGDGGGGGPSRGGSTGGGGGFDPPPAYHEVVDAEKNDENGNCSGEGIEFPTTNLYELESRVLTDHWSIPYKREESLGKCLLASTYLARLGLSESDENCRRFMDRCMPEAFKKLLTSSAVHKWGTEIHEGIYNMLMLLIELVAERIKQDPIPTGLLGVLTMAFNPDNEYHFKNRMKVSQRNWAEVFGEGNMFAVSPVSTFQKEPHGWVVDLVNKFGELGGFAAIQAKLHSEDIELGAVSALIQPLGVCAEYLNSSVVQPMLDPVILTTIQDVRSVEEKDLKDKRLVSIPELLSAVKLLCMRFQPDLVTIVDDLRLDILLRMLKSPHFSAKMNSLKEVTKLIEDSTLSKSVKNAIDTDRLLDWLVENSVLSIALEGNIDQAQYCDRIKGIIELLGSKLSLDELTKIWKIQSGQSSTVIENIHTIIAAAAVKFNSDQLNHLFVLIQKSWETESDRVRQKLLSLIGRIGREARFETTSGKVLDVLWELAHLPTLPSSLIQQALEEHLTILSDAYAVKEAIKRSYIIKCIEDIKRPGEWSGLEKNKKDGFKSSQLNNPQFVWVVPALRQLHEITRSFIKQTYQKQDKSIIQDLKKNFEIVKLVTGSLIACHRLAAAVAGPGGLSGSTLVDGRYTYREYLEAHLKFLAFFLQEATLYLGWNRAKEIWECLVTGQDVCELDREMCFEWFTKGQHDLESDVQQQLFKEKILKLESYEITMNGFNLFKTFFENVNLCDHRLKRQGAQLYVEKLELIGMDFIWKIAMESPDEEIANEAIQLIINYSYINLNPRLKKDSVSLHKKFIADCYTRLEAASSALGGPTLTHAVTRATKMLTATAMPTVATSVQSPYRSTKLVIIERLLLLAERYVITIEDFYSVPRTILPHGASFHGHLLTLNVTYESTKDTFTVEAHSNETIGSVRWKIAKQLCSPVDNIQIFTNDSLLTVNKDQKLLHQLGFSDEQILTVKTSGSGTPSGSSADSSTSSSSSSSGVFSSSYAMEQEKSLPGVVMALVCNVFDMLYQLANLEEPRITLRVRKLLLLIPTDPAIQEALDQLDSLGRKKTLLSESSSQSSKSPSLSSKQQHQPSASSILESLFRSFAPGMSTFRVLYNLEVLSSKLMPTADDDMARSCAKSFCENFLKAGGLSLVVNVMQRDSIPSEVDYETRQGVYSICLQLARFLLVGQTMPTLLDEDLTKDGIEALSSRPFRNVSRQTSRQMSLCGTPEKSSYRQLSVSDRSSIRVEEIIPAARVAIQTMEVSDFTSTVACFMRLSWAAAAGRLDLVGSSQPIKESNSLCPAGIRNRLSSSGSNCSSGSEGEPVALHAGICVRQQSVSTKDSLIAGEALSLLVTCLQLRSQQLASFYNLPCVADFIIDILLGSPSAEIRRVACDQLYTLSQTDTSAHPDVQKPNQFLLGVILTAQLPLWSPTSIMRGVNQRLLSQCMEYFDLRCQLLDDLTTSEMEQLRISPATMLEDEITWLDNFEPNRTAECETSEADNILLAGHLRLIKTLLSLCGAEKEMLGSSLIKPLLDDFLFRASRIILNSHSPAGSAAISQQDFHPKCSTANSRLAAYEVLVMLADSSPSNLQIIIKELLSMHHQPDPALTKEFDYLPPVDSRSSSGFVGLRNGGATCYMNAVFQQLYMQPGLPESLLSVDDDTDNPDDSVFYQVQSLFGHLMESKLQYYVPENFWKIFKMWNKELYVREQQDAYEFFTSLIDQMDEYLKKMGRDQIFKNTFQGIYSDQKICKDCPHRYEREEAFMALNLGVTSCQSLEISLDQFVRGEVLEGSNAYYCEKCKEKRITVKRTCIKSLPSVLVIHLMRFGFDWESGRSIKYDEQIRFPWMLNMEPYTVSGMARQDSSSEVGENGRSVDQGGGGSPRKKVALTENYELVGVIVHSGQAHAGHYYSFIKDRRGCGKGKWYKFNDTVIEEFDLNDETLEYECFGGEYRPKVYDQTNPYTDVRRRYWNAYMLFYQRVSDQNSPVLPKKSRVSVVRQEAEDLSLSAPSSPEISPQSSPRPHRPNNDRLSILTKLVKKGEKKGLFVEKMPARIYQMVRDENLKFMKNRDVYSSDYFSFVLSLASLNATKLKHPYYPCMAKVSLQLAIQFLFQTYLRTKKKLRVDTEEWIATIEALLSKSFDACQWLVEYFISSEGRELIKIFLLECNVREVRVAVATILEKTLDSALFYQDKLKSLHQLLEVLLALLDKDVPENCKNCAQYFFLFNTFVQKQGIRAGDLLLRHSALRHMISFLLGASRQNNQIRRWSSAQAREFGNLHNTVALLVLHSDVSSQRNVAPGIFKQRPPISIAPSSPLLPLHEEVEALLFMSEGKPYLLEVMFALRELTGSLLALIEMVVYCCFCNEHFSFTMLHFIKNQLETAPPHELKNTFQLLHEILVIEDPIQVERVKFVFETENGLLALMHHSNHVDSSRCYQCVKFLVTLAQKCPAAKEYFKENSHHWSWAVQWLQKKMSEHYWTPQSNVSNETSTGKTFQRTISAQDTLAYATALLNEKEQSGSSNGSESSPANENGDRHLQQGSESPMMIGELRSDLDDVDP

For the compound `O=C(CCl)Nc1cc2c(cc1Cl)OCCO2`, the “log2 ratio of Biotin-Ahx-Ub-VS probe labelling” value is 0.406 in the assay with USP16; 0.00638 in the assay with USP19; -0.0527 with USP24; -1.52 (active) in the assay with USP25; -1.81 (active) in the assay with USP28.
